Screening data as filed in PubChem BioAssay.
HttQ103 aggreg: mutant huntingtin aggregation inhibition | PC12 HttQ103-GFP aggregates, Acumen cytometry, 40 h | Potency, µM (series often up to 46.1 µM), inactives show at the top dose activity change, negative = inhibition, most hits filed as inhibitors | 220,000 compounds, 1.1% hits; active = well fitted curve in the direction sought with a large enough effect; inconclusive = small, poorly fitted or top-dose-only effect, or another doubt; inactive = no such curve, though single readings can be large; an effect the other way counts as inactive or inconclusive; note: % is set by controls: 0 for no effect and ±100 for the full control effect; nearly all actives have a fitted effect of over 60% in size
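Compounds (qHTS titration) were added to PC12 cells expressing an ecdysone-driven HTT exon 1 Q103–GFP fusion after induction with 100 nM tebufenozide. Aggregate formation was measured as GFP objects in cell lysates.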
LMNA splice mod: LMNA splicing modulation | HeLa LMNA splicing GFP/RFP minigene ratio, 48 h | Potency, µM (top dose mostly 46.1 µM), inactives show top-dose ratio change, negative = inhibition, usual class: inhibitors | 200,000 compounds, 0.01% hits | AID 1487; active = well fitted inhibition curve with a large enough effect in the signal ratio, with a control signal flat, not every such curve was filed as active; inconclusive = small, poorly fitted or top-dose-only effect, or effect the other way, or a change in a side signal; the % refers to the signal ratio; note: % is set by controls: 0 for no effect and ±100 for the full control effect
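Read-out is the ratio of GFP to DsRed2 object intensity, acquired by 488 nm laser-scanning cytometry on HeLa lamin A-EGFP minigene reporter cells. Compound incubation 48 hrs at 37 °C in Opti-MEM with 2% FBS; DMSO 0.5% final.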
ALDH1A1 block: inhibitors of human aldehyde dehydrogenase 1A1; P00352; Purified ALDH1A1, NADH fluorescence, propionaldehyde substrate; Potency, µM (titrated, usually from 75.3 µM), inactives show at the highest dose activity, negative = inhibition, most hits filed as inhibitors; 220,000 compounds, 7.3% hits; AID 1030;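 note: plate controls were no enzyme wells and a reference inhibitor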
HTT ATP protect: cytoprotection in Huntington HTT-Q103 PC12 cell model; PC12 HTT-Q103 induced, cytoprotection, ATP luminescence, 40 h; Potency, µM (highest dose often 56.4 µM), inactives show cytoprotection (ATP increase), most hits filed as activators; 230,000 compounds, 0.14% hits; AID 1471; active = well fitted curve in the direction sought with a large enough effect; inconclusive = small, poorly fitted or top-dose-only effect, or another doubt; inactive = no such curve, though single readings can be large; an effect the other way counts as inactive or inconclusive; note: % of control where 0% means no effect; nearly all actives have a fitted effect of over 45% in size
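Stable PC12 Q103-GFP cells in serum-supplemented, phenol red-free DMEM; induction by tebufenozide at 100 nM final; compound dose series; cell viability quantified luminescently from ATP.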
HPGD block: HPGD (human) dehydrogenase inhibition | P15428 | purified HPGD, NADH fluorescence kinetic, PGE2 substrate | Potency, µM, without a hit: top-dose activity change, negative = inhibition, hits mostly inhibitors | 150,000 compounds, 4.3% hits; note: % is set by controls: 0 for no effect and ±100 for the full control effect
Target sequence (P15428 whole entry, looked up): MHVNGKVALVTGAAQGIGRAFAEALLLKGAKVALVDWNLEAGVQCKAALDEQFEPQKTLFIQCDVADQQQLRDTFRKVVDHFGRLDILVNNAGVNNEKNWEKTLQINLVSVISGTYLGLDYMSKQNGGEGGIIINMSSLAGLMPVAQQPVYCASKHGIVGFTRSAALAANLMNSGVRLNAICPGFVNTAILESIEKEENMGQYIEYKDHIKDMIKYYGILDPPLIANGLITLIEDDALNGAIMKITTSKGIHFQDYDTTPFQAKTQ
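NADH formation kinetics: reaction with 30 uM PGE2 and 1 mM NAD+ (final), 20 nM enzyme, Tris-HCl pH 8 with Tween 20, after 15 min compound preincubation at room temperature. Fluorescence change, last versus first of five reads.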
* hit, by the source's call; ? = inconclusive; · = not tested or not shown; [ ] = remark or other dose. Most compounds without a hit are left out; they make up all but 8.8% or so of the library. Unless noted, calls come from the whole dose curve; as a rule, active = well fitted inhibition curve with a large enough effect (not every such curve was filed as active); inconclusive = small, poorly fitted or top-dose-only effect, or another doubt; inactive = no such curve, though single readings can be large or run the other way. Potency is the fitted concentration of half-maximal effect.

SMILES	HttQ103 aggreg	LMNA splice mod	ALDH1A1 block	HTT ATP protect	HPGD block
Cc1ccc(SCc2noc(C(=O)NC(C)C)c2C(=O)O)cc1C	-8.1%	?	?	-3.6%	-14.2%
O=[N+]([O-])c1ccc(Nc2nc(N/N=C/c3cccc(F)c3)nc(N3CCCC3)n2)cc1	?	?	?	6.8%[10 µM]	-5.8%
O=C1[C@H]2[C@H]3[C@H](O)[C@H](O)C/C(=N/OCc4ccccc4)[C@H]3CC[C@@H]2C(=O)N1C1CCCCC1	·	·	-7.5%[13.5 µM]	-1.1%[10 µM]	·
O=C(CSc1nc2ccccc2n1Cc1ccccc1Cl)N/N=C/c1ccccc1C(=O)O	5.0%[9.22 µM]	·	·	5.8%[10 µM]	·
CCC(Sc1nc2ccc(N)cc2s1)C(=O)Nc1nccs1 (configuration not stated)	2.9%	0.1%	7.94µM*	5.9%	25.1µM*
CCSc1nnc(NC(=O)c2cc(C)nc3ccccc23)s1	3.5%	3.0%	-8.0%	-9.3%	28.2µM*
O=C(c1ccccc1)c1ccc2nc(-c3ccc(NC(=O)c4ccccc4Br)cc3)[nH]c2c1	-1.4%	8.1%	?	-12.3%	-3.7%
COc1ccc(Br)c(C(=O)Nc2cc3c(cc2N2CCCC2)n(C)c(=O)c(=O)n3C)c1	·	1.9%[46 µM]	·	·	·
O=c1c(Cl)c(N2CCN(c3ccccc3)CC2)cnn1C12CC3CC(CC(C3)C1)C2	-5.6%	-13.3%	10µM*	18.1%[10 µM]	-5.4%
O=S1(=O)c2ccccc2N=NN1Cc1ccc(Cl)c(Cl)c1	20.0%	9.8%	2.51µM*	-23.7%	5.62µM*
NNc1ccc(Cl)nn1	-12.9%[9.22 µM]	·	17.8µM*	1.8%[10 µM]	·
Cn1nc(C(=O)OCC(=O)Nc2ccc(S(N)(=O)=O)cc2)c2ccccc2c1=O	-11.4%[9.22 µM]	·	·	19.5%[10 µM]	·
COC(=O)Cc1nc(Nc2ccccc2)sc1C	-7.3%[9.22 µM]	·	8.8%	4.3%[10 µM]	·
CC1CCc2sc(C(=O)NN=C3CCC(c4ccccc4)CC3)cc2C1 (configuration not stated)	?	6.1%	1.26µM*	-5.7%[10 µM]	-16.5%
CC(=O)c1c(C)oc2c1C(=O)c1ccccc1C2=O	7.08µM*	?	10.3%	-53.5%[10 µM]	-0.6%
CCn1cc(C(=O)NCC2CCCO2)c(=O)c2cc(S(=O)(=O)N3CCC(C)CC3)ccc21 (configuration not stated)	-2.4%	-2.6%	-1.6%	-23.1%	-5.9%
O=C(O)c1ccc(Cl)c(S(=O)(=O)Nc2ccccc2)c1	·	·	8.2%	·	-1.9%
O=C(Nc1ccc(O)cc1C(=O)O)c1ccc2c(c1)C(=O)N(Cc1ccco1)C2=O	-15.5%	1.5%	5.62µM*	-8.6%[0.074 µM]	-13.0%
COc1ccccc1OCC(=O)Nc1nnc(-c2ccco2)s1	4.8%	-4.5%	7.08µM*	-4.0%	-22.2%
CN1CCN(C(=O)c2ccc3c(c2)OCCO3)CC1	3.3%	-3.3%	2.6%	-1.5%[10 µM]	15.8µM*
Cc1nn(C)c(Cl)c1NC(=O)OCc1ccc(Cl)cc1Cl	7.94µM*	1.2%	8.1%	-15.4%	-20.5%
COCC(=O)Nc1nc(-c2ccc([N+](=O)[O-])cc2)cs1	1.0%	·	1.0%	-24.6%	·
CC1CCN(C(=O)c2ccc(NC(=O)c3nsc4ccccc34)cc2)CC1	·	-0.9%[46 µM]	·	·	·
O=C(O)c1ccc(NC(=O)C2CC=CCC2C(=O)O)cc1 (configuration not stated)	1.7%	-4.0%	9.3%	-37.2%	-8.4%
OC(CN1CCNCC1)Cn1c2ccc(Br)cc2c2cc(Br)ccc21 (configuration not stated)	·	·	9.4%	-62.5%	-8.6%
SMILES	HttQ103 aggreg	LMNA splice mod	ALDH1A1 block	HTT ATP protect	HPGD block
CC1CCN(c2nc3ccc(C(=O)N4CCN(Cc5ccccc5)CC4)cc3s2)CC1	-27.3%	?	20µM*	-70.0%	14.1µM*
CC(C)CC(=O)Nc1ccc2nc(SCC(=O)N3CCOCC3)sc2c1	·	-11.0%[46 µM]	·	·	·
Cc1ccc(O)c(C(CC(=O)N2CCCC2)c2ccccc2)c1 (configuration not stated)	-3.0%	-4.3%	-6.9%	10.1%	7.08µM*
O=C(NC(=S)Nc1cc(-c2nc3ccccc3[nH]2)ccc1Cl)c1ccc2c(c1)OCO2	-24.8%	-11.8%	8.91µM*	·	20µM*
Cc1ccc(C(c2nnnn2Cc2cccs2)N2CCN(C(=O)c3ccco3)CC2)cc1 (configuration not stated)	25.6%	-7.7%	4.47µM*	23.9%[10 µM]	9.9%
COC(=O)c1c(-c2cccs2)csc1NC(=O)c1ccc(C(C)(C)C)cc1	·	-20.9%[46 µM]	·	·	·
CN(C)CC(=O)Nc1cc(C(F)(F)F)ccc1Cl	-4.7%	20.0%	5.2%	-3.2%	-16.1%
O=C1CC2(CCCC2)CC(=O)N1CCCCNCC1COc2ccccc2O1 (configuration not stated)	·	·	?	-72.4%	·
C/C(N)=C(/C#N)C(=O)CSc1nnc(Nc2cccc(C)c2C)s1	-15.1%	-8.6%	?	-12.2%	28.2µM*
NC(=O)c1ncn([C@@H]2O[C@@H](CO)[C@@H](O)[C@H]2O)n1	·	·	·	-12.3%[1.9 µM]	·
O=c1[nH]c(CSc2ccccn2)nc2c1oc1ccccc12	-2.3%[9.22 µM]	·	?	-18.0%	·
CCOc1ccccc1NC(=O)C1=C(C)Nc2ncnn2C1c1cccs1 (configuration not stated)	·	-3.6%[46 µM]	·	·	·
CC(C)NC(=O)c1cc2c(s1)CCCC2	-9.5%	-4.2%	?	3.5%[10 µM]	22.4µM*
CC(C)c1ccc(S(=O)(=O)/N=C2/C=C(Sc3ncn[nH]3)C(=O)c3ccccc32)cc1	3.55µM*	?	1.78µM*	-98.5%[10 µM]	1.41µM*
COc1ccc(C2C(C#N)=C(N)OC3=C2C(=O)CC(C)(C)C3)cc1 (configuration not stated)	-8.9%[9.22 µM]	7.5%[46 µM]	4.47µM*	11.7%[10 µM]	·
COCc1nnc(NC(=O)CSCc2ccccc2)s1	8.1%	1.9%	17.8µM*	-19.3%	?
O=C(COC(=O)c1cnc(Cl)c(Cl)c1)NCc1cccs1	14.6%	17.0%[46 µM]	20µM*	-14.4%	·
CCN1C(=O)CSc2ccc(C(=O)NCc3ccco3)cc21	19.8%	6.1%	12.6µM*	-10.7%[0.074 µM]	-0.7%
CNc1nc(C)cc(C)c1S(=O)(=O)c1ccc(C)cc1	?	6.7%	?	-10.6%	?
COCC(=O)N1CCC[C@@]2(CCN(Cc3cc(C(F)(F)F)cc(C(F)(F)F)c3)C2)C1	·	·	-9.9%	-3.1%	-4.9%
